Assay outcomes from PubChem.
Only a sample is shown.
aSyn 5UTR act: Activators via SNCA 5'UTR binding, MLPCN. alpha-synuclein 5'UTR reporter, activators screen. activity score, % (tested at 7.5 µM), hits read low. 300,000 tested, 7.1% active. AID 1814, 2009; in the data active means activity score below about -60%
Active calls of the source: *.

For Cc1ccc(NC(=S)NC(=O)C2CC2)c(C)c1 the results were aSyn 5UTR act -119.3*.
For CCN(C(=O)c1cc2cc3ccc(C)cc3nc2o1)c1ccc(OC)cc1 the results were aSyn 5UTR act -306.8*.
Screening C=CCn1c(N/N=C/c2ccc(O)cc2)nc2ccccc2c1=O returned aSyn 5UTR act -134.5*.
For COc1ccccc1-c1nc(-c2ccc(Br)cc2)no1 the results were aSyn 5UTR act -304.5*.
Screening O=C(Cc1cccs1)N/N=C/C(Cl)=C/c1ccccc1 returned aSyn 5UTR act -192.5*.
For COc1ccc(Nc2ccnc(Nc3ccc(OC)cc3)n2)cc1 the results were aSyn 5UTR act -119.8*.
Screening Cc1cc(-c2nc3ncccc3o2)ccc1NC(=O)CC(C)C returned aSyn 5UTR act -74.7*.
`NS(=O)(=O)c1ccc(O)c(NC(=O)c2ccc([N+](=O)[O-])o2)c1` gave aSyn 5UTR act -62.0*.
For CCc1ccc(Nc2nc(C)cc(C)n2)cc1 the results were aSyn 5UTR act -179.4*.
Screening Cc1ccc(C(=O)Nc2ccc(Cl)cc2C(F)(F)F)c(Cl)c1 returned aSyn 5UTR act -101.1*.
For O=[N+]([O-])/C(C(Cl)=C(Cl)Cl)=C(\Nc1ccc(F)cc1)n1cncn1 the results were aSyn 5UTR act -102.4*.
Screening CCOc1cccc(/C=N/NC(=S)Nc2cc(S(=O)(=O)N3CCOCC3)ccc2N2CCOCC2)c1O returned aSyn 5UTR act 80.8.
Screening Cc1nc(SCc2ccccc2)nc2c1CCC2 returned aSyn 5UTR act -115.0*.
Screening Cc1nn(-c2ccccc2)cc1C(=S)Nc1ccccc1 returned aSyn 5UTR act -171.0*.
`O=C(NC(=S)Nc1ccc(N2CCOCC2)cc1)c1ccco1` gave aSyn 5UTR act -108.2*.
Clc1ccc(-n2ncc3c(NCc4ccco4)ncnc32)cc1 was read as aSyn 5UTR act -226.7*.
For COc1ccccc1-n1cnc(N)c1C(=O)c1ccccc1 the results were aSyn 5UTR act -152.8*.
`CCCCN(C)C(=S)Nc1ccc2nc(N3CCN(CC)CC3)cc(C)c2c1` gave aSyn 5UTR act -70.2*.
COc1ccc(CCN2CCCC(CN(C)C(=O)c3cc(C)oc3C)C2)cc1 (centres undefined) was read as aSyn 5UTR act -148.6*.
Screening Cc1nc2cc(NC(=O)N3c4ccccc4CC3C)ccc2o1 (centres undefined) returned aSyn 5UTR act -103.5*.
For COc1ccccc1C1CCN(c2ccc([N+](=O)[O-])c(OC)c2)CC1 the results were aSyn 5UTR act -75.1*.
For O=C(CN1C(=O)c2ccccc2S1(=O)=O)c1cccc(Br)c1 the results were aSyn 5UTR act 84.2.
Screening Cc1cc(C(=O)Nc2cc(C(C)(C)C)on2)c(C)o1 returned aSyn 5UTR act -146.6*.
`Cc1nc(-c2ccc(NC(=O)C3CCCCC3)cc2)cs1` gave aSyn 5UTR act -173.7*.
For N/C(=N\OC(=O)COc1ccc2ccccc2c1Br)c1ccncc1 the results were aSyn 5UTR act -92.4*.
O=C(CN1CCCCC1)Nc1nc(-c2ccc(Cl)cc2)cs1 was read as aSyn 5UTR act -74.5*.
Screening Cc1sc(NC(=O)CN2CCCC2)nc1-c1ccc2c(c1)CCN2C(=O)c1cccc(F)c1 returned aSyn 5UTR act -69.4*.
`COc1cc(/C=C(/C(=O)c2cccs2)c2nc3ccccc3[nH]2)ccc1O` gave aSyn 5UTR act -86.0*.
Cn1ccnc1SCC(=O)Nc1ccc2c(c1)OCO2 was read as aSyn 5UTR act -107.2*.
CC(=O)NCCN=C(C)c1sc2ccccc2c1O was read as aSyn 5UTR act -70.9*.
`Cc1ccc(CCNC(=O)NC(C)(C)C)cc1` gave aSyn 5UTR act -94.2*.
`Cc1ccn2cc(C34CC5CC(CC(C5)C3)C4)nc2c1` gave aSyn 5UTR act -83.2*.
O=c1c2ccccc2nnn1COc1cccc2ccccc12 was read as aSyn 5UTR act -146.7*.
COC(=O)Nc1nc2c(s1)CCCC2 was read as aSyn 5UTR act -86.8*.
Screening Cc1c(C(=O)Nc2ccccn2)oc2ccccc12 returned aSyn 5UTR act -259.1*.
`Cc1nn(-c2nnc(NCc3ccccc3)nn2)c(C)c1Br` gave aSyn 5UTR act -85.1*.
COC(=O)c1ccc(Oc2cc(C)nc(-n3nc(C)cc3C)n2)cc1 was read as aSyn 5UTR act 65.2.
COc1cc(/C=C2/CCC/C(=C\c3cc(O)c(OC)c(Cl)c3)C2=O)cc(Cl)c1O was read as aSyn 5UTR act -142.7*.
Nc1cnc(Nc2ccc(Br)cc2)nc1N was read as aSyn 5UTR act -105.9*.
For Cc1ccc2nc3sc(C(=O)N4CCCc5ccccc54)c(N)c3cc2c1 the results were aSyn 5UTR act -157.7*.
Screening Cn1c(-c2cc3ccc(OC(=O)C(C)(C)C)cc3oc2=O)nc2ccccc21 returned aSyn 5UTR act -117.3*.
Screening Cc1cccc2cc(C#N)c(NCc3ccccc3)nc12 returned aSyn 5UTR act -76.4*.
O=C(Nc1ccc(NC(=O)C2CC2)cc1)c1cccs1 was read as aSyn 5UTR act -168.6*.
`Cc1c(C(=O)Oc2cccc3ccccc23)cnn1-c1ccccc1` gave aSyn 5UTR act -65.2*.
For COc1cc(CNc2ccc(CNc3ncn[nH]3)cc2)ccc1OCc1ccccc1 the results were aSyn 5UTR act -116.7*.
`Cn1cc(Cl)c(C(=O)OCC(=O)Nc2nc(-c3ccc(Br)cc3)cs2)n1` gave aSyn 5UTR act -109.9*.
`CC(C)(C)c1csc(N/N=C/c2ccc(O)cc2)n1` gave aSyn 5UTR act -164.7*.
`Cc1ccc(-c2nnc(-c3ccccc3)o2)cc1` gave aSyn 5UTR act -76.7*.
CCN(CC)c1ccc(/C=N/NC(=O)Cc2cccs2)c(O)c1 was read as aSyn 5UTR act 59.9.
Screening Cc1ccc(NC(=O)c2cc3c(s2)CCCC3)cc1 returned aSyn 5UTR act -192.7*.
`COc1ccccc1/C=C/C(=O)c1ccccc1` gave aSyn 5UTR act -154.9*.
For Cc1ccc2nc(NC(=O)CSc3nncc(=O)n3N)sc2c1 the results were aSyn 5UTR act -98.5*.
Cn1c(SCc2ccc(F)cc2)nnc1-c1cnccn1 was read as aSyn 5UTR act -84.7*.
Cc1sc2ncnc(N/N=C/c3cccc(O)c3)c2c1C was read as aSyn 5UTR act -74.8*.
For CCCCNC(=O)c1cc(-c2ccc3c(c2)OCO3)on1 the results were aSyn 5UTR act -66.0*.
Screening CC(C)(C)c1ccc(C(=O)Nc2ccc(Cl)cc2)cc1 returned aSyn 5UTR act -109.9*.
`C=C(CC)C(=O)c1ccc(OCC(=O)O)c(Cl)c1Cl` gave aSyn 5UTR act -67.1*.
O=C(CSc1nnc(-c2ccco2)n1Cc1ccccc1)c1ccccc1 was read as aSyn 5UTR act -104.1*.
Cc1cccc(C(=O)Nc2ccc3c(c2)ncn3C)c1 was read as aSyn 5UTR act -111.6*.
`C/C(=C\c1ccccc1)C(=O)Nc1nccs1` gave aSyn 5UTR act -120.5*.
`Fc1cccc2sc(Nc3nc4cc5c(cc4s3)OCO5)nc12` gave aSyn 5UTR act -222.1*.
Screening COc1cc(C=O)ccc1OCCSc1ccc(C)cc1 returned aSyn 5UTR act -129.2*.
`NNc1nc2ccc(F)cc2s1` gave aSyn 5UTR act -254.0*.
For CC(=O)c1ccc(NC(=O)CCc2nnc3ccc(N4CCCC4)nn23)cc1 the results were aSyn 5UTR act -95.1*.
`O=[N+]([O-])c1ccc(-c2cc(-c3ccc(Cl)cc3)n[nH]2)cc1` gave aSyn 5UTR act -74.6*.
Oc1c(CN2CCN(c3ccccc3)CC2)cc(Br)c2cccnc12 was read as aSyn 5UTR act 85.5.
`Cc1nc(/C=C/c2ccccc2)cc(/C=C/c2ccccc2)n1` gave aSyn 5UTR act -103.6*.
For CCOc1ccc(NC(=O)c2oc3ccccc3c2NC(=O)CC)cc1 the results were aSyn 5UTR act -122.8*.
